Experimental data as given in PubChem BioAssay (Tox21).
Records with an inconclusive call do not appear. Where a call stands in place of a potency, no number is given. Values without a mark were called inactive. Activity calls are given as the source filed them. Calls come from the whole dose curve; as a rule, active = well fitted curve in the direction sought with a large enough effect in the repeat runs; inconclusive = weak or mixed curves; inactive = no such curve, though single readings can be large; an effect the other way counts as inactive or inconclusive.

Experiments:
[1] = A CellTox Green Cytotoxicity Assay to monitor cytotoxicity in HEK293 cells - 40 hour (AID 1224871); note: nearly all actives have a fitted effect of over 45% in size; note: potency is the fitted concentration of half-maximal effect
Summary of the method: (§1)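 Cytotoxicity was tracked continuously in HEK293 cells by a DNA-binding dye excluded from viable cells. Compounds were transferred in DMSO 5 h after seeding; fluorescence was recorded at intervals up to 40 h.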

[2] = qHTS RealTime-Glo MT Cell Viability Assay in HEK293 cells - 16 hour (AID 1224872); note: nearly all actives have a fitted effect of over 50% in size; note: potency is the fitted concentration of half-maximal effect; for activity change, negative = cytotoxicity: top concentration of the series differs between compounds
Summary of the method: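 Quantitative high-throughput screen of the Tox21 10K library in HEK293: cells and RealTime-Glo reagents plated together, compound added at 5 h, luminescence monitored through 40 h at 37 C.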

[3] = qHTS RealTime-Glo MT Cell Viability Assay in HepG2 cells - 8 hour (AID 1224873); note: nearly all actives have a fitted effect of over 55% in size; note: potency is the fitted concentration of half-maximal effect
Summary of the method: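 HepG2 cells mixed with RealTime-Glo MT reagents (NanoLuc plus cell-permeant prosubstrate) were seeded at 600 cells/well, incubated 5 h at 37 C/5% CO2, then pinned with compounds in DMSO; nonlytic luminescence tracked viability during 40 h treatment.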

[4] = qHTS RealTime-Glo MT Cell Viability Assay in HEK293 cells - 40 hour (AID 1224874); details: RealTime-Glo luminescence; max response: stronger effect = lower value; note: nearly all actives have a fitted effect of over 50% in size; note: potency is the fitted concentration of half-maximal effect
Summary of the method: (§2)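 Nonlytic bioluminescent viability monitoring. HEK293 at 600 cells/well with reagent; 5 h settle; compound transfer by pintool; plates held at 37 C and read at set time points.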

[5] = A CellTox Green Cytotoxicity Assay to monitor cytotoxicity in HEK293 cells - 24 hour (AID 1224875); note: nearly all actives have a fitted effect of over 45% in size; note: potency is the fitted concentration of half-maximal effect; for activity change: series mostly up to about 77 µM
Summary of the method: as §1

[6] = A CellTox Green Cytotoxicity Assay to monitor cytotoxicity in HepG2 cells - 16 hour (AID 1224876); note: nearly all actives have a fitted effect of over 45% in size; note: potency is the fitted concentration of half-maximal effect
Summary of the method: (§3)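 Real-time, homogeneous cytotoxicity readout: dead-cell DNA staining by CellTox Green in HepG2 monolayers, fluorescence measured at timed intervals up to 40 h of continuous compound exposure.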

[7] = qHTS RealTime-Glo MT Cell Viability Assay in HepG2 cells - 32 hour (AID 1224877); note: nearly all actives have a fitted effect of over 55% in size; note: potency is the fitted concentration of half-maximal effect
Summary of the method: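 Compound treatment began 5 h after plating HepG2 cells (600/well) with NanoLuc luciferase and prosubstrate. Plates stayed at 37 C for 40 h; luminescence was captured at six time points, 0 h through 40 h.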

[8] = A CellTox Green Cytotoxicity Assay to monitor cytotoxicity in HepG2 cells - 24 hour (AID 1224878); note: nearly all actives have a fitted effect of over 45% in size; note: potency is the fitted concentration of half-maximal effect
Summary of the method: as §3

[9] = qHTS RealTime-Glo MT Cell Viability Assay in HEK293 cells - 0 hour (AID 1224880)
Summary of the method: as §2

[10] = A CellTox Green Cytotoxicity Assay to monitor cytotoxicity in HepG2 cells - 40 hour (AID 1224879); note: nearly all actives have a fitted effect of over 40% in size; note: potency is the fitted concentration of half-maximal effect
Summary of the method: as §3

In the case of `O=C(O)[C@H](O)[C@@H](O)C(=O)O`, the Potency [1] was “inactive”, the Potency [2] was “inactive” and the Potency [3] was “inactive”. For the same compound, the max response [4] was 5.57%, the Potency [5] was “inactive” and the Potency [6] was “inactive”. The Potency [7] was “inactive”, the Potency [8] was “inactive” and the Potency [9] was “inactive”.
For `CN1CCc2cc3c(cc2C1O)OCO3` (stereo not given), the Potency [1] was “inactive”, the Potency [2] was “inactive” and the Potency [3] was “inactive”. For the same compound, the max response [4] was 1.96%, the Potency [5] was “inactive” and the Potency [6] was “inactive”. The Potency [7] was “inactive”, the Potency [8] was “inactive” and the Potency [9] was “inactive”.
In the case of `Clc1c(Cl)c(Cl)c(Cl)c(Cl)c1Cl`, the cytotoxicity increase [1] was -20.6% [at 6.97 µM], the activity change, negative = cytotoxicity [2] was 3.93% [at 6.97 µM] and the viability change, negative = cytotoxic [3] was 1.69% [at 6.97 µM]. For the same compound, the max response [4] was 8.77%, the activity change [5] was -16.1% [at 6.97 µM, stronger effect = higher value] and the cytotoxicity increase [6] was 0.26% [at 6.97 µM]. The activity change, negative = cytotoxic [7] was 0.7% [at 6.97 µM], the cytotoxicity [8] was 0.224% [at 6.97 µM] and the cytotoxicity increase [10] was -0.205% [at 6.97 µM]. For the same compound, the activity change, negative = cytotoxicity [9] was 2.6% [at 6.97 µM].
With `ClC1(Cl)C2(Cl)C3(Cl)C4(Cl)C(Cl)(Cl)C5(Cl)C3(Cl)C1(Cl)C5(Cl)C24Cl` (stereo not given) the Potency [1] was “inactive”, the Potency [2] was “inactive” and the Potency [3] was “inactive”. The max response [4] was -13.1%, the Potency [5] was “inactive” and the Potency [6] was “inactive”. For the same compound, the Potency [7] was “inactive”, the Potency [8] was “inactive” and the Potency [10] was “inactive”. The Potency [9] was “inactive”.
In the case of `COc1ccc(Cc2nccc3cc(OC)c(OC)cc23)cc1OC`, the Potency [1] was “inactive”, the Potency [2] was 4770 nM (active) and the Potency [3] was 10700 nM (active). For the same compound, the Potency [4] was 5350 nM (active), the Potency [5] was “inactive” and the Potency [6] was “inactive”.
For `CCOC(=O)Cc1ccccc1`, the Potency [1] was “inactive”, the Potency [2] was “inactive” and the Potency [3] was “inactive”. The max response [4] was 17.4%, the Potency [5] was “inactive” and the Potency [6] was “inactive”. For the same compound, the Potency [7] was “inactive” and the Potency [9] was “inactive”.
For `CNC(=O)O/N=C(\C)C(C)S(C)(=O)=O` (stereo not given), the Potency [1] was “inactive”, the Potency [2] was “inactive” and the Potency [3] was “inactive”. For the same compound, the max response [4] was 1.59%, the Potency [5] was “inactive” and the Potency [6] was “inactive”. For the same compound, the Potency [7] was “inactive” and the Potency [9] was “inactive”.
With `CCCCn1cc[n+](C)c1.[Cl][Fe-]([Cl])([Cl])[Cl]` the Potency [1] was “inactive”, the Potency [2] was “inactive” and the Potency [3] was “inactive”. The max response [4] was 2.18%, the Potency [5] was “inactive” and the Potency [6] was “inactive”. For the same compound, the Potency [7] was “inactive”, the Potency [8] was “inactive” and the Potency [10] was “inactive”. The Potency [9] was “inactive”.
For `ClC(Cl)C(Cl)(Cl)Cl`, the Potency [1] was “inactive”, the Potency [2] was “inactive” and the Potency [3] was “inactive”. The max response [4] was 0.191%, the Potency [5] was “inactive” and the Potency [6] was “inactive”. For the same compound, the Potency [7] was “inactive”, the Potency [8] was “inactive” and the Potency [10] was “inactive”. The Potency [9] was “inactive”.
In the case of `CC(=O)[O][Pb]([c]1ccccc1)([c]1ccccc1)[c]1ccccc1`, the Potency [1] was 2450 nM (active), the Potency [2] was 490 nM (active) and the Potency [3] was 3470 nM (active). The Potency [4] was 389 nM (active), the Potency [5] was 3890 nM (active) and the Potency [6] was 1950 nM (active). For the same compound, the Potency [7] was 977 nM (active), the Potency [8] was 1380 nM (active) and the Potency [10] was 977 nM (active).
For `CN1C2CCC(C)(C)C1CC(OC(=O)C(O)(c1cccs1)c1cccs1)C2` (stereo not given), the Potency [1] was “inactive”, the Potency [2] was “inactive” and the Potency [3] was “inactive”. For the same compound, the max response [4] was -25.3%, the Potency [5] was “inactive” and the Potency [6] was “inactive”. The Potency [7] was “inactive”, the Potency [8] was “inactive” and the Potency [9] was “inactive”.
With `CSC(=O)c1c(C(F)F)nc(C(F)(F)F)c(C(=O)SC)c1CC(C)C` the Potency [1] was “inactive”, the Potency [2] was “inactive” and the Potency [3] was “inactive”. For the same compound, the max response [4] was -19%, the Potency [5] was “inactive” and the Potency [6] was “inactive”. The Potency [7] was “inactive”, the Potency [8] was “inactive” and the Potency [10] was “inactive”. The Potency [9] was “inactive”.
With `CCCCc1ccccc1` the Potency [1] was “inactive”, the Potency [2] was “inactive” and the Potency [3] was “inactive”. The max response [4] was -16%, the Potency [5] was “inactive” and the Potency [6] was “inactive”. For the same compound, the Potency [7] was “inactive”, the Potency [10] was “inactive” and the Potency [9] was “inactive”.
With `CC1CCCC1` the Potency [1] was “inactive”, the Potency [2] was “inactive” and the Potency [3] was “inactive”. For the same compound, the max response [4] was -28.5%, the Potency [5] was “inactive” and the Potency [6] was “inactive”. The Potency [7] was “inactive”, the Potency [8] was “inactive” and the Potency [10] was “inactive”. The Potency [9] was “inactive”.
With `O=C(NC(=O)c1c(F)cccc1F)Nc1ccc(Oc2ccc(C(F)(F)F)cc2Cl)cc1F` the Potency [1] was “inactive”, the Potency [2] was 24500 nM (active) and the Potency [3] was “inactive”. For the same compound, the Potency [4] was 43600 nM (active), the Potency [5] was “inactive” and the Potency [6] was “inactive”. For the same compound, the Potency [8] was “inactive”, the Potency [10] was “inactive” and the Potency [9] was “inactive”.
In the case of `CCN(CC)C(=O)N[C@@H]1C=C2c3cccc4[nH]cc(c34)C[C@@H]2N(C)C1`, the Potency [1] was “inactive”, the Potency [2] was “inactive” and the Potency [3] was “inactive”. For the same compound, the max response [4] was -0.723%, the Potency [5] was “inactive” and the Potency [6] was “inactive”. For the same compound, the Potency [8] was “inactive”, the Potency [10] was “inactive” and the Potency [9] was “inactive”.
For `[O]=[Cr][O][Cr]=[O]`, the Potency [1] was “inactive”, the Potency [2] was “inactive” and the Potency [3] was “inactive”. For the same compound, the max response [4] was 17.9%, the Potency [5] was “inactive” and the Potency [6] was “inactive”. For the same compound, the Potency [7] was “inactive”, the Potency [8] was “inactive” and the Potency [10] was “inactive”. The Potency [9] was “inactive”.
For `[F][Sn]([c]1ccccc1)([c]1ccccc1)[c]1ccccc1`, the Potency [1] was 1550 nM (active), the Potency [2] was 549 nM (active) and the Potency [3] was 1740 nM (active). The Potency [4] was 436 nM (active), the Potency [5] was 3470 nM (active) and the Potency [6] was 1740 nM (active). The Potency [7] was 347 nM (active), the Potency [8] was 2190 nM (active) and the Potency [10] was 692 nM (active). For the same compound, the Potency [9] was “inactive”.
For `CNC(=O)/C=C(\C)OP(=O)(OC)OC`, the Potency [1] was “inactive”, the Potency [2] was “inactive” and the Potency [3] was “inactive”. For the same compound, the max response [4] was 6.16%, the Potency [5] was “inactive” and the Potency [6] was “inactive”. For the same compound, the Potency [7] was “inactive”, the Potency [8] was “inactive” and the Potency [10] was “inactive”. The Potency [9] was “inactive”.
With `COP(=S)(NC(C)C)Oc1ccc(C)cc1[N+](=O)[O-]` (stereo not given) the Potency [1] was “inactive”, the Potency [2] was “inactive” and the Potency [3] was “inactive”. The max response [4] was -12.5%, the Potency [5] was “inactive” and the Potency [6] was “inactive”. The Potency [7] was “inactive”, the Potency [8] was “inactive” and the Potency [10] was “inactive”. For the same compound, the Potency [9] was “inactive”.
